Columns and labels:
Assay in all cases: log2 ratio of Biotin-Ahx-Ub-VS probe labelling (fragment/DMSO); higher = less target engagement (more negative = stronger competition), active = hit call of the paper (q ≤ 0.05, log2 ratio ≤ -1)
Details in all cases: compound concentration: 200 uM; treatment time: 3 h
[1] = biological target: T1, OTUD6B (UniProt Q8N6M0)
T1 sequence (whole entry): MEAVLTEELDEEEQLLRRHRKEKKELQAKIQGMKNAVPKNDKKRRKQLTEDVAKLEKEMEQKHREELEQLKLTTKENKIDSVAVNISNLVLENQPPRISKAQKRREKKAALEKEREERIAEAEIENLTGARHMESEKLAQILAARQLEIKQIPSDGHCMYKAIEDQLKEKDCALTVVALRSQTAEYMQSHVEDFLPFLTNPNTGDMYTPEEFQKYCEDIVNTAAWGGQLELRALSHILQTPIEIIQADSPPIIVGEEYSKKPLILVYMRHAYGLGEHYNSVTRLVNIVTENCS
How it was run: (§1)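 Labelling with Biotin-Ahx-Ub-VS (0.5 µM final, 1 h) followed a 3 h triplicate treatment of HEK293T lysate (495 µg per sample, Tris/CHAPS/IGEPAL buffer with protease inhibitors) with fragment at 200 µM or vehicle. Labelled DUBs were NeutrAvidin-enriched, digested with LysC and trypsin, and run by diaPASEF LC-MS/MS. The values, average log2 fragment/vehicle ratios by unpaired t-test, come from global-median-normalised Spectronaut label-free quantities. Proteins with ≥2 unique peptides were used.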

[2] = biological target: T2, OTUD7B (UniProt Q6GQQ9)
T2 sequence (whole entry): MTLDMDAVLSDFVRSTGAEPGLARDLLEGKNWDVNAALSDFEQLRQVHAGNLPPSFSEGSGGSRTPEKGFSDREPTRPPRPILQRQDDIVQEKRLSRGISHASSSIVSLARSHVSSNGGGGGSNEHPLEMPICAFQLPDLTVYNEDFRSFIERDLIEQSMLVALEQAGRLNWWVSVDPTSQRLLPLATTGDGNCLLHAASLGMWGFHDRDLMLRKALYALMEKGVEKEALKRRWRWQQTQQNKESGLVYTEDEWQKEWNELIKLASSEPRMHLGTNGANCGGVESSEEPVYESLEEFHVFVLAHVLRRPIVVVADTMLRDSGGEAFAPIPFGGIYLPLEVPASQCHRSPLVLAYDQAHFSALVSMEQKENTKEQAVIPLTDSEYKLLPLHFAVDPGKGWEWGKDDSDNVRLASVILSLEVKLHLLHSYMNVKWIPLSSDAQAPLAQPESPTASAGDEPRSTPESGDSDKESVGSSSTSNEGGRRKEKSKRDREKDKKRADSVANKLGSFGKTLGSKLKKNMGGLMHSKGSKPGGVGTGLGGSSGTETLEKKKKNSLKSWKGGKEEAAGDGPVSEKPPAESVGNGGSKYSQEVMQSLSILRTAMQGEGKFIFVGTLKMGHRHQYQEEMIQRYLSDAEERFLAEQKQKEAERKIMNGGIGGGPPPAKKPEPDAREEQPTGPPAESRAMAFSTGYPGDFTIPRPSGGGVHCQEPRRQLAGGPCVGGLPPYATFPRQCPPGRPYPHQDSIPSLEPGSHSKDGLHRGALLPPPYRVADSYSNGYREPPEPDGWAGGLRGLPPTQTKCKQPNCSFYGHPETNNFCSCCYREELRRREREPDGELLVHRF
How it was run: as §1

[3] = biological target: PRPF8 (UniProt Q6P2Q9)
How it was run: as §1

[4] = biological target: T3, PSMD7 (UniProt P51665)
T3 sequence (whole entry): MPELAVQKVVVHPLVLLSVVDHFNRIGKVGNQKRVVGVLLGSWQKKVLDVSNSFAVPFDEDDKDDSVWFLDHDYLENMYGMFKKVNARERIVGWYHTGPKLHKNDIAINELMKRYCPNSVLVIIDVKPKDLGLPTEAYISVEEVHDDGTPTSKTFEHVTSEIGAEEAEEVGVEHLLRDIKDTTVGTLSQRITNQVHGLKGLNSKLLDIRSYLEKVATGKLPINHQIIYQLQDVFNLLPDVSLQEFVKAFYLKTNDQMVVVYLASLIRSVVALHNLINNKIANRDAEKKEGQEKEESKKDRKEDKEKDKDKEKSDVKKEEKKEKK
How it was run: as §1

[5] = biological target: UCHL1 (UniProt P09936)
Sequence of UCHL1 (P09936 whole entry, looked up): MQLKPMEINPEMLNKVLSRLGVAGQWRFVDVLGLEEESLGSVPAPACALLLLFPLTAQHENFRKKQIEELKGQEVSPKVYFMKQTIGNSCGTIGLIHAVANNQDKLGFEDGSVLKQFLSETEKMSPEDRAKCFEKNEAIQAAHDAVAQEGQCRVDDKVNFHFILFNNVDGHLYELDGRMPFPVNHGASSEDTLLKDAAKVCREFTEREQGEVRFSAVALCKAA
How it was run: as §1

[6] = biological target: T4, UCHL3 (UniProt P15374)
T4 sequence (whole entry): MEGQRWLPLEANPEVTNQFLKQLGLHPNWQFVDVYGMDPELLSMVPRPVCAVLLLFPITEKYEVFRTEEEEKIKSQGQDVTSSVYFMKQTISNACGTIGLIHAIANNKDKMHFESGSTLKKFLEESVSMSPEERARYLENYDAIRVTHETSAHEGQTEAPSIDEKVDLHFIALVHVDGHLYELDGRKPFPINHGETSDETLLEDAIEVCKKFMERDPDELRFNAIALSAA
How it was run: as §1

[7] = biological target: T5, UCHL5 (UniProt Q9Y5K5)
T5 sequence (whole entry): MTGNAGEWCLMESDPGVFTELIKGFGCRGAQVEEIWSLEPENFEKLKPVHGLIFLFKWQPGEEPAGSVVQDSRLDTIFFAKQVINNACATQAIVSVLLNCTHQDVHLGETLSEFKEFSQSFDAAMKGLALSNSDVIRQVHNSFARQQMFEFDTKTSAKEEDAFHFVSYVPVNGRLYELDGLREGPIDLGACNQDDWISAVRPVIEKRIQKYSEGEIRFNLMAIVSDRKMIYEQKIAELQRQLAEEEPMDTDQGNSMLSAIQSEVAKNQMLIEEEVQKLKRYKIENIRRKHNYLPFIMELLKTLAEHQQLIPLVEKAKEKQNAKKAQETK
How it was run: as §1

[8] = biological target: USP10 (UniProt Q14694)
Sequence of USP10 (Q14694 whole entry): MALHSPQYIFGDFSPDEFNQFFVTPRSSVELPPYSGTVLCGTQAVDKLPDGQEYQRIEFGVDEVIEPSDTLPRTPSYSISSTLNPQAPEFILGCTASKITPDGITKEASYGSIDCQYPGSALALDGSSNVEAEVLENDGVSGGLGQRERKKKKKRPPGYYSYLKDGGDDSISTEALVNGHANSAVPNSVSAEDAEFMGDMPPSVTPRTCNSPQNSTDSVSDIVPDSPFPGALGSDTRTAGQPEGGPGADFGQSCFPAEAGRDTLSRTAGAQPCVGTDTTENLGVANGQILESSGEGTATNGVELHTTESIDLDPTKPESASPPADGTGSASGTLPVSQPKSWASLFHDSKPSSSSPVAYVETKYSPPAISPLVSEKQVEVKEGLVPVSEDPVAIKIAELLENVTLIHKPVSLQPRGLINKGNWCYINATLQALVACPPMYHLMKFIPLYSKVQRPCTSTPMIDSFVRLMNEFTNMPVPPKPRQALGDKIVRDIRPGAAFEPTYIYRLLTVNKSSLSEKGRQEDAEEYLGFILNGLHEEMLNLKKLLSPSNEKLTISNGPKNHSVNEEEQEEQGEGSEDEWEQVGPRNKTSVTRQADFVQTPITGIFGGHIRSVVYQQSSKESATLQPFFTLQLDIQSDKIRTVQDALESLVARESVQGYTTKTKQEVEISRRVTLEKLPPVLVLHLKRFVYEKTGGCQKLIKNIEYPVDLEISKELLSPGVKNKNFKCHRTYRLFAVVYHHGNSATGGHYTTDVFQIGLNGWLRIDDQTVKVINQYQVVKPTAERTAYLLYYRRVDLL
How it was run: as §1

[9] = biological target: T6, USP15 (UniProt Q9Y4E8)
T6 sequence (whole entry): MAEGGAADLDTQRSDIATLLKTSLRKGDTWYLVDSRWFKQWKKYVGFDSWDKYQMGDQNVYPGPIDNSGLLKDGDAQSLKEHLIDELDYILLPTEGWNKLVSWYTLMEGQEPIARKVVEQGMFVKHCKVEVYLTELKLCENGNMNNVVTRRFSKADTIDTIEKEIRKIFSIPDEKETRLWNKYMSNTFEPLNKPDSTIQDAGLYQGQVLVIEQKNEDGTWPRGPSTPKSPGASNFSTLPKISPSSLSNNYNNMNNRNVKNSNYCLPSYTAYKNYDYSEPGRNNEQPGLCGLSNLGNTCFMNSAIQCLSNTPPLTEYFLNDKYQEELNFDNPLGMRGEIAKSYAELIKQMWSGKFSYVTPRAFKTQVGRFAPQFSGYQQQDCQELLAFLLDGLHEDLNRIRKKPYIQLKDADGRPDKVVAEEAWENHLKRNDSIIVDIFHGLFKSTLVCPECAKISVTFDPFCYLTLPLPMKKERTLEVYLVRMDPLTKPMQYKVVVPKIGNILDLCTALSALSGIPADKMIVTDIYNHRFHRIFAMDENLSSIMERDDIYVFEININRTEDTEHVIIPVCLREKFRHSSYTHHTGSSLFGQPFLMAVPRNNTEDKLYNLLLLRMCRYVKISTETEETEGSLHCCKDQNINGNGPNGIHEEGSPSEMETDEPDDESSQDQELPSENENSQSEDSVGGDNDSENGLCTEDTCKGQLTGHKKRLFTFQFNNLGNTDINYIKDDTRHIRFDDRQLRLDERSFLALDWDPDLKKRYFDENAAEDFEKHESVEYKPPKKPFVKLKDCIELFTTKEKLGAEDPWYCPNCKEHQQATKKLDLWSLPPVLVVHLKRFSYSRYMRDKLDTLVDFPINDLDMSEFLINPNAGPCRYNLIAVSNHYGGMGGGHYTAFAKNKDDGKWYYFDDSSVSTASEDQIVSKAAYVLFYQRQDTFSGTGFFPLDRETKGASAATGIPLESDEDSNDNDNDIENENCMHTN
How it was run: as §1

[10] = biological target: USP16 (UniProt Q9Y5T5)
Sequence of USP16 (Q9Y5T5 whole entry, looked up): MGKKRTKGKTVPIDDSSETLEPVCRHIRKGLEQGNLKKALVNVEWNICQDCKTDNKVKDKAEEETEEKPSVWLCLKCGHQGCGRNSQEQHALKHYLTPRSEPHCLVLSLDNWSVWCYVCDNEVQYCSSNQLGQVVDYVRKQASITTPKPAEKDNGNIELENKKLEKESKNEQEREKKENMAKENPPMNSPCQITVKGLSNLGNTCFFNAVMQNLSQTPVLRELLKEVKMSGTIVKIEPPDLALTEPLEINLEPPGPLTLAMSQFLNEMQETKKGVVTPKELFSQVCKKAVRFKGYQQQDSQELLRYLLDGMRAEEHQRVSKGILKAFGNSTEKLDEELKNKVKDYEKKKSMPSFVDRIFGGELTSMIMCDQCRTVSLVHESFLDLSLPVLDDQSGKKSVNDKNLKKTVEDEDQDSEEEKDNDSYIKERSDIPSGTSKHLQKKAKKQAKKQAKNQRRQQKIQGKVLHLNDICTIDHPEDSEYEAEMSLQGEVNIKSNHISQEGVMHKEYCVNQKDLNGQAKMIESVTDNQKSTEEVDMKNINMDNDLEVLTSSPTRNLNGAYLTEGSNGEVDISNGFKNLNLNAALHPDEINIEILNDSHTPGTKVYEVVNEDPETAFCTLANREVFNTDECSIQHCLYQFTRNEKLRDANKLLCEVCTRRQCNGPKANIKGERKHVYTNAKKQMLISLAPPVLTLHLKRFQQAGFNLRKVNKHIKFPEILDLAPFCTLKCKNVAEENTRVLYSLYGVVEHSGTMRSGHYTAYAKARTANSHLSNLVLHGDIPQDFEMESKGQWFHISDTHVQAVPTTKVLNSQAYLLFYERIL
How it was run: as §1

Measured: log2 ratio of Biotin-Ahx-Ub-VS probe labelling

Cl.O=C(CCl)NCCN1CCc2ccccc21
active: [5] -2.25 | [7] -1.03
inactive: [1] -0.983 | [2] -0.675 | [3] 0.014 | [4] -0.0696 | [6] -0.556 | [8] -0.344 | [9] -0.991 | [10] -0.252

Cc1cc(CC(C)NC(=O)CCl)n[nH]1 (stereo not given)
inactive: [1] -0.0562 | [2] -0.54 | [3] -0.109 | [4] -0.276 | [5] -0.533 | [6] -0.222 | [7] -0.292 | [8] -0.0255 | [9] -0.325 | [10] 0.186

Cc1cc(C(=O)NC2CCN(C(=O)CCl)CC2)no1
inactive: [1] -0.173 | [2] -0.263 | [3] -0.0374 | [4] -0.0768 | [6] 0.336 | [7] -0.135 | [8] -0.197 | [9] -0.252 | [10] 0.021
active: [5] -1.58

O=C(CCl)Nc1cccc(C(=O)N2CCSCC2)c1
inactive: [1] -0.0782 | [2] -0.71 | [3] -0.00865 | [4] -0.0955 | [5] -0.784 | [6] 0.0211 | [7] -0.176 | [8] -0.156 | [9] -0.164 | [10] -0.0446

Cl.Cn1ncc2c1CC(NC(=O)CCl)CC2 (stereo not given)
inactive: [1] 0.0134 | [2] -0.999 | [3] 0.142 | [4] -0.2 | [6] 0.377 | [7] -0.0217 | [8] -0.106 | [9] -0.0211 | [10] -0.62
active: [5] -1.84

CC(c1ccccc1)N(C)C(=O)CCl (stereo not given)
inactive: [1] 0.00154 | [2] -0.433 | [3] -0.049 | [4] 0.0333 | [5] -0.925 | [6] 0.257 | [7] -0.0435 | [8] -0.134 | [9] -0.334 | [10] -0.635

Cc1cccc(C(CNC(=O)CCl)N2CCOCC2)c1.Cl (stereo not given)
inactive: [1] -0.0947 | [2] -0.255 | [3] -0.0193 | [4] -0.183 | [6] 0.278 | [7] -0.182 | [8] -0.0807 | [9] -0.0506 | [10] -0.147
active: [5] -1.07

C[C@@H](NC(=O)CCl)c1cccc(C#N)c1
active: [2] -1.42 | [5] -1.24
inactive: [1] -0.0614 | [3] 0.0368 | [4] -0.233 | [6] 0.359 | [7] -0.189 | [8] -0.103 | [9] -0.222 | [10] 0.0341

Cc1c(C#N)c(NC(=O)CCl)n(Cc2ccco2)c1C
inactive: [1] -0.163 | [3] 0.194 | [4] 0.0239 | [6] 0.496 | [7] -0.133 | [8] -0.259 | [9] -0.505 | [10] -0.818
active: [2] -1.87 | [5] -1.43

O=C(CCl)N1CCC(S(=O)(=O)c2ccc(F)cc2)CC1
active: [5] -1.14
inactive: [1] -0.129 | [2] -0.758 | [3] -0.03 | [4] -0.129 | [6] 0.498 | [7] -0.128 | [8] -0.175 | [9] -0.327 | [10] 0.341

O=C(CCl)NC(Cn1ccccc1=O)c1ccccc1 (stereo not given)
inactive: [1] 0.102 | [2] -0.332 | [3] -0.224 | [4] -0.094 | [6] 0.233 | [7] -0.175 | [8] -0.0324 | [9] -0.0415 | [10] -0.972
active: [5] -1.61

O=C(CCl)N1CCCCC12CCOCC2
active: [5] -2.07
inactive: [1] -0.371 | [2] -0.652 | [3] -0.0698 | [4] -0.183 | [6] -0.176 | [7] -0.503 | [8] -0.064 | [9] -0.474 | [10] -0.51

Cl.O=C(CCl)N1CCn2cncc2C1
inactive: [1] -0.541 | [2] -0.166 | [3] 0.208 | [4] 0.0226 | [6] 0.291 | [7] 0.0547 | [8] -0.131 | [9] -0.372 | [10] -0.425
active: [5] -1.37

O=C(CCl)NC1CCC(C(F)(F)F)CC1 (stereo not given)
inactive: [1] -0.153 | [2] -0.576 | [3] 0.103 | [4] -0.258 | [6] 0.327 | [7] -0.0657 | [8] -0.141 | [9] -0.158 | [10] -0.000805
active: [5] -1.31

— the supplement of paper PMC11732987, “Enantioselective OTUD7B fragment discovery through chemoproteomics screening and high-throughput optimisation” (Communications Chemistry, 2025)
